According to PubChem BioAssay AID1259318 (Sanford-Burnham Center for Chemical Genomics, 2017):
In all, about 370,000 compounds went through this assay and about 3,000 (0.81%) were called active.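 Rule for the calls: active = activity above about 14% (limit read from the data; passing the limit was not always enough); inactive = the rest.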 Many of the other results were omitted from the sample, so actives are more common in it than they were.

These molecules were tested against Nuclear receptor subfamily 1 group D member 1 (Homo sapiens) (UniProt P20393) (assay: modulators of Rev-erb alpha DNA binding, primary screen, biochemical, FITC-DNA, fluorescence polarization, uHTS (AID 1259318;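 note: 0% = DMSO wells with 35 nM protein and 100% = DMSO wells with 750 nM protein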)). Settings: Rev-erbα–FITC-DNA binding, 90 min, at 10 µM, hits give high values.
Sequence of Nuclear receptor subfamily 1 group D member 1 (Homo sapiens) (P20393 whole entry, looked up): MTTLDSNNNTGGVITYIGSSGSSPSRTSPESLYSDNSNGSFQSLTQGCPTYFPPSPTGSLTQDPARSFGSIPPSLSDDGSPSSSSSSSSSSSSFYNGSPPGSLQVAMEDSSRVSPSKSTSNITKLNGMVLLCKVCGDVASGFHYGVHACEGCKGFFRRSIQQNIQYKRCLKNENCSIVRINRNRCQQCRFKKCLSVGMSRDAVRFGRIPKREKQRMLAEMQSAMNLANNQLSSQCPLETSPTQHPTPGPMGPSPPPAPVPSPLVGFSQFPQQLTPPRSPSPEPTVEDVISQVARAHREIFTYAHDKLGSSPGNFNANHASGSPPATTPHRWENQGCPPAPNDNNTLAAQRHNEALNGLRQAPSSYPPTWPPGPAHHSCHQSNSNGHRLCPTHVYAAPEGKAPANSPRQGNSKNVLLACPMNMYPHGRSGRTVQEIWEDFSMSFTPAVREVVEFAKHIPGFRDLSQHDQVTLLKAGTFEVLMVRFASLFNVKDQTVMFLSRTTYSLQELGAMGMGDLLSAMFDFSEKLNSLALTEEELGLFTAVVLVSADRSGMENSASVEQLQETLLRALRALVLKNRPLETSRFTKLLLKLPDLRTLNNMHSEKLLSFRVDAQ

SMILES | activity
COC(=O)C1=C(C)N(Cc2ccccc2C(F)(F)F)C(=NCc2ccc(OC)cc2)NC1c1cccc(C(F)(F)F)c1 (centres undefined) | 3.37% (inactive)
COc1ccc(CCNC(=O)CSc2nc(-c3ccc(OC)c(OC)c3)ccc2C#N)cc1 | 56% (active)
COCC(=O)N[C@@H]1C[C@@H]2O[C@@H](CO)CC[C@@H]2O[C@@H]1CCc1ccc(-c2ccccc2)cc1 | -1.13% (inactive)
FCOC(C(F)(F)F)C(F)(F)F | 2.75% (inactive)
O=C(c1cccc(Br)c1)N1CCN(C2=NS(=O)(=O)c3ccccc32)CC1 | 1% (inactive)
N#Cc1c(N)nc2c3c(sc(=N)c2c1N)NC(=O)CC3c1ccccc1Cl (centres undefined) | 31.7% (active)
COc1ccc(Cl)cc1-n1c(C)cc(C(=O)OCC(=O)N2CC(=O)Nc3ccccc32)c1C | -0.59% (inactive)
O=C(Nn1cnc2ccccc2c1=O)c1ccc(F)cc1Cl | -3.38% (inactive)
Cc1ccccc1N1CCN(S(=O)(=O)c2ccc3ccccc3c2)CC1 | 3.07% (inactive)
O=S(=O)(c1cccs1)N1CCCc2nc(-c3ccc(Br)cc3)ccc21 | 1.38% (inactive)
COc1ccc2sc(-c3ccccc3OC)c(-c3ccc(OCCN4CCCC4)cc3)c2c1 | 2.94% (inactive)
COc1ccccc1NC(=O)c1cc(N2C(=O)C3C4CCC(C4)C3C2=O)ccc1Cl (centres undefined) | -4.24% (inactive)
C/C=C/C=C/C(=O)OCC(=O)Nc1ccc(Cl)cc1 | -1.79% (inactive)
CCOC(=O)c1c(NC(=O)CN2C(=O)NC3(CCC(C)CC3)C2=O)sc(C)c1CC (centres undefined) | 21.8% (active)
COc1ccc(/C=C2\SC(=S)N(CCCC(=O)NC3CCCC3)C2=O)cc1OC | 40.1% (active)
C[C@@H]1CN([C@@H](C)CO)S(=O)(=O)c2ccc(C#Cc3cccc(F)c3)cc2O[C@H]1CN(C)S(=O)(=O)c1cn(C)cn1 | 4.67% (inactive)
O=C(COC(=O)c1cccc(Cl)c1Cl)NC1CCCCCC1 | -4.74% (inactive)
Cc1ccc(NS(=O)(=O)c2cc3c(cc2Br)NC(=O)CO3)cc1C | 23.4% (active)
COc1ccc(CN2C/C(=C/c3ccccc3)N3C(=O)C[C@@H](c4ccccc4)N=C23)c(OC)c1 | -2.77% (inactive)
N#Cc1ccccc1Sc1ccccc1C(=O)OCC(=O)NC1CCCCC1 | 61.4% (active)
Cc1ccc(-n2c(SCC(=O)NCCC3=CCCCC3)nc3n[nH]c(C)c3c2=N)cc1Cl | 34.3% (active)
c1ccc(CSc2ncnc3c2sc2nc(N4CCOCC4)c4c(c23)CCCC4)cc1 | 158% (active)
FC(F)(F)c1cccc(NC(=S)OC2CCC23CCC(c2ccccc2)CC3)c1 (centres undefined) | 5.79% (inactive)

SMILES | activity
C/C(Cn1nnc2ccccc21)=N\OC(=O)c1cc(F)c(F)cc1Cl | 2.02% (inactive)
COC(=O)c1cccc(Cn2ccc3ccc(-c4ccc5ccn(C(=O)C6CCCCC6)c5c4)cc32)c1 | 33.7% (active)
CCN(CC)CCCC(C)Nc1ccnc2cc(Cl)ccc12 (centres undefined) | -0.22% (inactive)
NCC[C@@H](O)C(=O)N[C@@H]1C[C@H](N)[C@@H](O[C@H]2O[C@H](CN)[C@@H](O)[C@H](O)[C@H]2O)[C@H](O)[C@H]1O[C@H]1O[C@H](CO)[C@@H](O)[C@H](N)[C@@H]1O | -0.91% (inactive)
COCCSc1nnc(NC(=O)c2cc(OC)c(OC)cc2[N+](=O)[O-])s1 | 7.5% (inactive)
CCOc1ncccc1C(=O)N(CC)CC(=O)Nc1ccc(NC(C)=O)cc1 | -1.37% (inactive)
COc1ccc(CC(=O)Nc2ccc(-c3nnc(-c4ccc(C)cc4)o3)cc2)cc1 | 26.4% (active)
CCC(C)C1(C2CCCC2)NC(=O)NC1=O (centres undefined) | 16.3% (active)
Cc1ccc(-c2nc3c(Cl)cc(C(F)(F)F)cn3c2Cc2cccc(Cl)c2)cc1 | -1.02% (inactive)
O=C(CN1CCN(S(=O)(=O)c2ccc(F)cc2)CC1)NC1CC1 | 6.03% (inactive)
CC(=O)C1(C(=O)Nc2nccs2)CC(c2ccccc2C(F)(F)F)=NO1 (centres undefined) | 2.17% (inactive)
CCCCCC1CC(COc2ccccc2)OC1=O (centres undefined) | 3.77% (inactive)
O=C(COc1ccccc1O)NC1CCCC1 | 2.25% (inactive)
CC(C(=O)O)c1ccc(C2CCCCC2)c2ccccc12 (centres undefined) | -0.34% (inactive)
COC(=O)c1cnc(Nc2cc(C)ccc2OC)c2ccccc12 | -1.59% (inactive)
CC(C)CCn1c(=O)c2c(nc3n2CCCN3Cc2ccccc2)n(C)c1=O | -1.34% (inactive)
CC(C)(C)c1ccc(S(=O)(=O)N2CCN(C(=O)c3ccc4c(c3)C(=O)N(Cc3ccncc3)C4=O)CC2)cc1 | -6.31% (inactive)
CC(Sc1nnnn1C)C(=O)NC(=O)NC1CCCCC1 (centres undefined) | 6.95% (inactive)
O=C(CNC(=O)C12CC3CC(CC(C3)C1)C2)OCC(=O)N1CCCCC1 | -3.15% (inactive)
CCCn1c(O)c(CN2CCCC(C)C2)c(C)c(C#N)c1=O (centres undefined) | 8.88% (inactive)
CC(C)CC(=O)Nc1cc(C(F)(F)F)ccc1N1CCOCC1 | -4.25% (inactive)
O=C1C(=O)N(Cc2ccc(-c3ccsc3)cc2)c2ccc(OC(F)(F)F)cc21 | -0.04% (inactive)
CCOC(=O)c1sc(=NC(=O)c2ccc(Br)cc2)n(C)c1C | 51.4% (active)

SMILES | activity
CCOC(=O)c1nnn2c1nc(N1CCN(c3ccccc3)CC1)c1ccccc12 | -1.6% (inactive)
COc1ccccc1NC(=O)C(CC(=O)O)Cc1cc(C)cc(C)c1 (centres undefined) | -2.91% (inactive)
COc1cc(OC)cc(C(=O)NCCSCc2ccc(Cl)cc2)c1 | -1.8% (inactive)
COCCCNC(=O)CNC(=O)c1nn(-c2ccc(OC)cc2)c(=O)c2ccccc12 | -5.1% (inactive)
COc1ccc(-c2csc3ncnc(Oc4ccc5c(C)cc(=O)oc5c4)c23)cc1 | 3.46% (inactive)
COc1cccc(CNC(=O)[C@H]2CCCN2C(=O)[C@H]2CCCN2C(=O)C2CCCCC2)c1 | 4.65% (inactive)
CCOc1cc(-c2conc2N)cc(OCC)c1OCC | -2.64% (inactive)
COC(=O)Nc1ccc(S(=O)(=O)N(C)CC(F)(F)C(F)F)cc1 | 3.77% (inactive)
COCCn1c(=NC(=O)c2ccccc2[N+](=O)[O-])sc2cc(S(C)(=O)=O)ccc21 | 3.08% (inactive)
O=C1c2ccccc2C(Nc2ccc3c(c2)OCCO3)N1Cc1ccco1 (centres undefined) | -1.18% (inactive)
O=C(Nc1cccnc1)c1noc2c1CCCCC2 | 0.99% (inactive)
CCC[C@H]1C(=O)CC[C@@]23CCCN2C(=O)CCC[C@@H]13 | -1.54% (inactive)
CCCCCCCCCOC1OC(CO)C(O)C(O)C1NC(C)=O (centres undefined) | 1.37% (inactive)
COc1ccccc1NC(=O)COC(=O)CNC(=O)C1CCCCC1 | -2.69% (inactive)
COc1ccc(CCNc2cc(C)nc3c(-c4ccc(Cl)cc4)c(C)nn23)cc1OC | 7% (inactive)
O=S(=O)(c1ccccc1)c1nc(Cc2ccccc2)oc1N1CCOCC1 | -4.54% (inactive)
Cc1nc2nc(SCC(=O)Nc3cccc(F)c3)[nH]c2cc1Br | 43.6% (active)
CCOc1ccc(C2NC(=S)NC3=C2CCc2ccccc23)cc1 (centres undefined) | 7.82% (inactive)
O=C(CN1CCCc2ccccc21)NCc1ccc(F)cc1 | 0.36% (inactive)
CCC(=O)Nc1ccc2c(c1)C(=O)N(C)[C@H]1CC[C@H](CC(=O)NCCOC)O[C@@H]1CO2 | 9.28% (inactive)
CC(C)(C)c1ccc(/C=C2\SC(=O)N=C2N)cc1 | 0.2% (inactive)
O=C(NCCCc1ccccc1)[C@H](Cc1ccccc1)NC1(C(=O)NCCc2c[nH]c3ccccc23)CCC1 | 1.61% (inactive)
Nc1nc2c(ncn2[C@@H]2O[C@H](C(=O)N[C@H](Cc3ccccc3)C(=O)NCC3CCCCC3)[C@@H](O)[C@H]2O)c(=O)[nH]1 | 2.3% (inactive)

SMILES | activity
CC(C)C(C)(C#N)NC(=O)CSc1nncn1-c1ccccc1 (centres undefined) | 3.69% (inactive)
N#Cc1c(-c2ccc(F)cc2)cc(C2CC2)nc1SCC(=O)c1cccs1 | 174% (active)
NC(=O)CC(NC(=O)Cc1ccc(Br)cc1)c1ccc(NC2CC3CCC2C3)c([N+](=O)[O-])c1 (centres undefined) | -0.82% (inactive)
Cc1[nH]c2ccccc2c1C(=O)c1cc([C@H](NC(=O)OC(C)(C)C)C(C)C)sc1N | 8.9% (inactive)
O=C(NCc1cccnc1)c1ccc(CS(=O)(=O)c2ccc(Br)cc2)o1 | -2.47% (inactive)
COc1cc2cc(CN(CCN3CCCC3)C(=O)Nc3ccccc3Cl)c(=O)[nH]c2cc1OC | 1.22% (inactive)
COc1nc(-c2ccc(Cl)cc2)ccc1-c1noc(-c2cccs2)n1 | 56.6% (active)
CCc1ccc(Nc2ncc3c(n2)CC(c2ccco2)CC3=O)cc1 (centres undefined) | 2.68% (inactive)
CC(C)CCn1c(CN(C)Cc2ccccc2)nc2c1c(=O)n(C)c(=O)n2C | 3.74% (inactive)
CC(C)(C)CC(C)(C)NCC(O)COCCOc1ccc(Br)cc1 (centres undefined) | -2.77% (inactive)
O=S(=O)(c1ccccc1)c1nc(-c2ccccc2F)oc1NCc1cccnc1 | -3.4% (inactive)
CN(C(=O)CSc1nnc(-c2ccc(C(C)(C)C)cc2)n1C)C1CCS(=O)(=O)C1 (centres undefined) | -0.03% (inactive)
Cc1csc(SCC(=O)Nc2sccc2C#N)n1 | -1.85% (inactive)
COc1ccc(-c2ccc3nnc(SCC(=O)Nc4ccc(NC(C)=O)cc4)n3n2)cc1 | -7.04% (inactive)
CCCCCCNC(=O)CSc1nccn1Cc1ccccc1 | 1.93% (inactive)
C#CCN(N(C)c1ncc(C(F)(F)F)cc1Cl)S(=O)(=O)c1ccc2ccccc2c1 | 7.14% (inactive)
O=C(NCc1ccc(Cl)cc1)c1cc2c(nc3sccn32)s1 | 25.1% (active)
CCOc1cccc(C(=O)Nc2cnn(Cc3ccccc3)c2)c1 | -1.52% (inactive)
COC(=O)[C@]12CCCCC=C1N(Cc1ccccc1)C(=O)[C@H](CC(=O)NCc1ccc(C)o1)C2 | -2.87% (inactive)
O=C(O)CSCNC(=O)CC12CC3CC(CC(C3)C1)C2 | 5.91% (inactive)
